What was measured:
Assay in all cases: log2 ratio of Biotin-Ahx-Ub-VS probe labelling (fragment/DMSO); higher = less target engagement (more negative = stronger competition), active = hit call of the paper (q ≤ 0.05, log2 ratio ≤ -1)
Settings in all cases: compound concentration: 200 uM; treatment time: 3 h
USP42 = target: T1, USP42 (UniProt Q9H9J4)
T1 sequence (whole entry): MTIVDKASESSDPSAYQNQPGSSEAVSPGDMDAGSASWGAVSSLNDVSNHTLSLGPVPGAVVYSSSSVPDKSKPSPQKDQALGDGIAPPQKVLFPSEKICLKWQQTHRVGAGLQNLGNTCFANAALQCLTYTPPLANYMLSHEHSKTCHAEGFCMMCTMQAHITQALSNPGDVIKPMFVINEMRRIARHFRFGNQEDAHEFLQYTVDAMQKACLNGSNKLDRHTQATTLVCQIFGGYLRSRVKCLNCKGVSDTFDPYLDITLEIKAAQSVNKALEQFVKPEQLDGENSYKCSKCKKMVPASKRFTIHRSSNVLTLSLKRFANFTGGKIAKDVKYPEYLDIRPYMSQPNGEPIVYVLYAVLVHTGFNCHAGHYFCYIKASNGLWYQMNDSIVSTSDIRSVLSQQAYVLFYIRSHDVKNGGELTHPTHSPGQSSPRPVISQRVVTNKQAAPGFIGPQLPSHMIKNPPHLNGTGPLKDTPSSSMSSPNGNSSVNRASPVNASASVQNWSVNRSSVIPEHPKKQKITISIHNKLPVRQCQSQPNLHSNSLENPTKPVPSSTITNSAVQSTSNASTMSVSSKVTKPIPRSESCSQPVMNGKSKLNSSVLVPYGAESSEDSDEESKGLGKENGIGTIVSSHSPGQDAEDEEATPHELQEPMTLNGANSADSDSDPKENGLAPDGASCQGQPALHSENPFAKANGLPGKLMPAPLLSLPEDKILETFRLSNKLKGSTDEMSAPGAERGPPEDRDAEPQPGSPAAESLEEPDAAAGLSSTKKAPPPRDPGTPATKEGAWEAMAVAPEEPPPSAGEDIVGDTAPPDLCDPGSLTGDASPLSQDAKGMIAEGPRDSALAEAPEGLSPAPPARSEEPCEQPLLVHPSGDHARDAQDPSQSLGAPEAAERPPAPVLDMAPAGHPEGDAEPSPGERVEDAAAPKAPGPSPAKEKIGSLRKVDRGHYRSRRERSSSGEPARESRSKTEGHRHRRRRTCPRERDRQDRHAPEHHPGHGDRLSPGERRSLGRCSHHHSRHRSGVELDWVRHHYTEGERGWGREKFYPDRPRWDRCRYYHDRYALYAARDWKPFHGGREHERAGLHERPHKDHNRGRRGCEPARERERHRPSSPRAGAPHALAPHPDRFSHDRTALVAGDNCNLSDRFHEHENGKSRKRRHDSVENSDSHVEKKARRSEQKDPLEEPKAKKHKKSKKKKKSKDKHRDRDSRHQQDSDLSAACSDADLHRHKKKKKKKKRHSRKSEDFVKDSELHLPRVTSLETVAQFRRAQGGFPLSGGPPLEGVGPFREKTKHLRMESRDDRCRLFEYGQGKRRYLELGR
How it was run: (§1)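 HEK293T lysate in Tris/CHAPS/IGEPAL buffer with protease inhibitors (495 µg per sample) was given fragment at 200 µM or vehicle for 3 h, in triplicate. It then received Biotin-Ahx-Ub-VS at 0.5 µM final for 1 h. Labelled DUBs were NeutrAvidin-enriched, digested with LysC and trypsin, and run by diaPASEF LC-MS/MS. Values are average log2 fragment/vehicle ratios by unpaired t-test on global-median-normalised Spectronaut quantities of proteins with ≥2 unique peptides.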

USP46 = USP46 (UniProt P62068)
How it was run: as §1

USP47 = target: T2, USP47 (UniProt Q96K76)
T2 sequence (whole entry): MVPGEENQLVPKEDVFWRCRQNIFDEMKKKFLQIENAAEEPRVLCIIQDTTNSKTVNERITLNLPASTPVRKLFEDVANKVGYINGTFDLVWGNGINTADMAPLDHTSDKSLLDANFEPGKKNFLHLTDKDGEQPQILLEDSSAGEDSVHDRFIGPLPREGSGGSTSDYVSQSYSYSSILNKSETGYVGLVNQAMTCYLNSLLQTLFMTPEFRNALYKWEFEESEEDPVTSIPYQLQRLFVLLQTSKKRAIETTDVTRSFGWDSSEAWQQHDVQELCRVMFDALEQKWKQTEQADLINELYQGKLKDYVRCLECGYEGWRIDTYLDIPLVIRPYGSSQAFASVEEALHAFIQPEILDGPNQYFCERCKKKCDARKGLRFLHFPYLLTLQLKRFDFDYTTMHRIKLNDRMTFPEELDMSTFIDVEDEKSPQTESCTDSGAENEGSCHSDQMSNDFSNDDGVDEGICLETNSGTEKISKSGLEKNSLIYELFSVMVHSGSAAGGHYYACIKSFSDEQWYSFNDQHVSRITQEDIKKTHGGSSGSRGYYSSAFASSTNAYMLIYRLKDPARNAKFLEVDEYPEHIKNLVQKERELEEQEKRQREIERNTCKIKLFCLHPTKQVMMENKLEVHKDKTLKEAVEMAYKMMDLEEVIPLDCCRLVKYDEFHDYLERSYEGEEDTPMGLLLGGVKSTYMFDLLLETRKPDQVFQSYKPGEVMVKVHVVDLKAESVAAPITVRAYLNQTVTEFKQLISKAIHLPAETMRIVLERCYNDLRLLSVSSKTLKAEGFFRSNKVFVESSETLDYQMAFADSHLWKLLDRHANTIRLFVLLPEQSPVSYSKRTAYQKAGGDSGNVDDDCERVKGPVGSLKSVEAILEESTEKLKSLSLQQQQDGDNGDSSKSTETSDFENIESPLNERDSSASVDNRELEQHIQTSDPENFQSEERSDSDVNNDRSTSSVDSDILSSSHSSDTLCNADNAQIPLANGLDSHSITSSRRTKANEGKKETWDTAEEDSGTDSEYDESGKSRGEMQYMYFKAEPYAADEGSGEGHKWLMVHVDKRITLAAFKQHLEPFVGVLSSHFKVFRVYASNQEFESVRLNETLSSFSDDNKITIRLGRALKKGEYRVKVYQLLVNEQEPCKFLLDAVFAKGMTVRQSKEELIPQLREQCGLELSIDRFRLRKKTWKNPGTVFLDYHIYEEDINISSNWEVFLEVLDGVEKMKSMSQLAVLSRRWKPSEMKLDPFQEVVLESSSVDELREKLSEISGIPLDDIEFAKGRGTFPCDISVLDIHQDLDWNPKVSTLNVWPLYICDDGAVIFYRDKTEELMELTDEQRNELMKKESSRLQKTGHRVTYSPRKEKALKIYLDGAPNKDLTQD
How it was run: as §1

USP48 = target: T3, USP48 (UniProt Q86UV5)
T3 sequence (whole entry): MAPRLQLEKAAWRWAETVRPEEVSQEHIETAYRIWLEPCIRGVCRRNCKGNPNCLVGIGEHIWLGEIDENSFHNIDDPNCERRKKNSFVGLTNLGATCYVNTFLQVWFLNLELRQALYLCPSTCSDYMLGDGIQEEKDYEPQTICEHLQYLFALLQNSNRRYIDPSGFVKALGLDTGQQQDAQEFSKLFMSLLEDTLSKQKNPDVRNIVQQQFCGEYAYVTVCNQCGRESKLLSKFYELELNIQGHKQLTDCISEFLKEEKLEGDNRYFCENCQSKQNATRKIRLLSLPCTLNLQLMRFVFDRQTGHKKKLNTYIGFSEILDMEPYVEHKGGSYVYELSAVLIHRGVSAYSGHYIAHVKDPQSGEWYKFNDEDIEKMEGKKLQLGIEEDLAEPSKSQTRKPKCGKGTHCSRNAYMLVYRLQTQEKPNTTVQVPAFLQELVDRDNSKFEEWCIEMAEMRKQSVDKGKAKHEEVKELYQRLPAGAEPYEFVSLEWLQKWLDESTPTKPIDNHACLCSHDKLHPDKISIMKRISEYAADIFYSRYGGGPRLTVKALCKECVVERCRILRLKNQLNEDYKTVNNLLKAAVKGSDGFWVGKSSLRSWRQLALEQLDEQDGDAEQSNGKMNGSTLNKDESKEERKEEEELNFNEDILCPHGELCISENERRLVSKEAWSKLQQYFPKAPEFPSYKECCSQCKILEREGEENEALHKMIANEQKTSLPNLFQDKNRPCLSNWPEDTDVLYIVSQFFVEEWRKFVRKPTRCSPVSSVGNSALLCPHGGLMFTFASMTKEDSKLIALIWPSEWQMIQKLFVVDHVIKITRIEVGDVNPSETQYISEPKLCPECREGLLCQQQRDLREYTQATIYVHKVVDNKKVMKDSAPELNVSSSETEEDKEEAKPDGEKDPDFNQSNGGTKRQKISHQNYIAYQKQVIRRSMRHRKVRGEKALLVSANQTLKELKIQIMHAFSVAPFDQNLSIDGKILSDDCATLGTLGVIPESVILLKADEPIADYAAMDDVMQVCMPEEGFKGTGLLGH
How it was run: as §1

USP5 = target: T4, USP5 (UniProt P45974)
T4 sequence (whole entry): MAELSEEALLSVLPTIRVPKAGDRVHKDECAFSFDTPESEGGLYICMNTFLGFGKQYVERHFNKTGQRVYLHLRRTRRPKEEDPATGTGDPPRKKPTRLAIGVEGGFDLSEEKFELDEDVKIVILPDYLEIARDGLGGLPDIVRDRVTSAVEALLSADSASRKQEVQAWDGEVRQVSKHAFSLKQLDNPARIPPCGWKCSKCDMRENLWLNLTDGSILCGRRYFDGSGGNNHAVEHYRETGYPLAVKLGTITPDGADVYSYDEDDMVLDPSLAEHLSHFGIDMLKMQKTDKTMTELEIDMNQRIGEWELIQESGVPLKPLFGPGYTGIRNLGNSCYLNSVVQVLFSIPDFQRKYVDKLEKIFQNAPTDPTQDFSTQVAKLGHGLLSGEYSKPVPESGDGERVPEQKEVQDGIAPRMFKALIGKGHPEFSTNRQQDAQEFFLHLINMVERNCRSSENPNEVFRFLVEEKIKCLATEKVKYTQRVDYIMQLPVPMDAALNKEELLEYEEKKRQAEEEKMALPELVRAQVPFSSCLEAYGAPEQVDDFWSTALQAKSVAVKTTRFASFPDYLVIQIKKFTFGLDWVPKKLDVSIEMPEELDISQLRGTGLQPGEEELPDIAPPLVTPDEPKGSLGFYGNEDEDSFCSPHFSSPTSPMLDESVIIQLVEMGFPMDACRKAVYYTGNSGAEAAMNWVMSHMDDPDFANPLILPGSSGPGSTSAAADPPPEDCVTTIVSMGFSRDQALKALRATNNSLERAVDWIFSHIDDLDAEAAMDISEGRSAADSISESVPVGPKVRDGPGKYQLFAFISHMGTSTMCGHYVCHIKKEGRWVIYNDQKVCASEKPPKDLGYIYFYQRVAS
How it was run: as §1

USP54 = USP54 (UniProt Q70EL1)
How it was run: as §1

USP7 = USP7 (UniProt Q93009)
How it was run: as §1

USP8 = target: T5, USP8 (UniProt P40818)
T5 sequence (whole entry): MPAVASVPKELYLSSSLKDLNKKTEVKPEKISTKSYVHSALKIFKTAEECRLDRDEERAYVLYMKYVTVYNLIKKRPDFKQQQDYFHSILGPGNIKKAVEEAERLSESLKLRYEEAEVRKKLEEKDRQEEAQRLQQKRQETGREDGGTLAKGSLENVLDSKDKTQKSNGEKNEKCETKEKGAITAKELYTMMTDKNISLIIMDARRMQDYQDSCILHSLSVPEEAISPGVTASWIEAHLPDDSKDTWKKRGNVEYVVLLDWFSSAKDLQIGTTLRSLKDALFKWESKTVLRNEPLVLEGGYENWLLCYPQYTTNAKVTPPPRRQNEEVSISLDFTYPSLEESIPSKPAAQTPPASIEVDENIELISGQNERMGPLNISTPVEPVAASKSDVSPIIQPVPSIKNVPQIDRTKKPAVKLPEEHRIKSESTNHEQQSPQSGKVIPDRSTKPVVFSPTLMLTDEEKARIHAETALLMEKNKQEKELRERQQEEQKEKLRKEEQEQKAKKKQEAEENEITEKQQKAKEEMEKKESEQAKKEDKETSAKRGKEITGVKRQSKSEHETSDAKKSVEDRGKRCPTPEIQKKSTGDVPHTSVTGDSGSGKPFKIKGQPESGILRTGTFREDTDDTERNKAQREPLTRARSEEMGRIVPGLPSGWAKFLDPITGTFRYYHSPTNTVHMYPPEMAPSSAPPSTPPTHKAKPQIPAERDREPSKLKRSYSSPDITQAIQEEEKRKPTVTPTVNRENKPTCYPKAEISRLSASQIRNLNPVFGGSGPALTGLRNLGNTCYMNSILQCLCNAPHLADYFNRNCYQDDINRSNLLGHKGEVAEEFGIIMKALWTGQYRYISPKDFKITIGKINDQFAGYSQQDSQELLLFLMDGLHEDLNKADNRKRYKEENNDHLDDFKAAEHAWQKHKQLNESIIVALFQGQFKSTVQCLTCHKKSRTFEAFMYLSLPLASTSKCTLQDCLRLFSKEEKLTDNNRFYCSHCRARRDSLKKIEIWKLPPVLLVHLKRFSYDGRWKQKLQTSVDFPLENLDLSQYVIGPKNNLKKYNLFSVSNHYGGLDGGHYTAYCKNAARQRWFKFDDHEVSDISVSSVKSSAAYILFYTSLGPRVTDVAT
How it was run: as §1

Measured: log2 ratio of Biotin-Ahx-Ub-VS probe labelling

Sequence of USP54 (Q70EL1 whole entry): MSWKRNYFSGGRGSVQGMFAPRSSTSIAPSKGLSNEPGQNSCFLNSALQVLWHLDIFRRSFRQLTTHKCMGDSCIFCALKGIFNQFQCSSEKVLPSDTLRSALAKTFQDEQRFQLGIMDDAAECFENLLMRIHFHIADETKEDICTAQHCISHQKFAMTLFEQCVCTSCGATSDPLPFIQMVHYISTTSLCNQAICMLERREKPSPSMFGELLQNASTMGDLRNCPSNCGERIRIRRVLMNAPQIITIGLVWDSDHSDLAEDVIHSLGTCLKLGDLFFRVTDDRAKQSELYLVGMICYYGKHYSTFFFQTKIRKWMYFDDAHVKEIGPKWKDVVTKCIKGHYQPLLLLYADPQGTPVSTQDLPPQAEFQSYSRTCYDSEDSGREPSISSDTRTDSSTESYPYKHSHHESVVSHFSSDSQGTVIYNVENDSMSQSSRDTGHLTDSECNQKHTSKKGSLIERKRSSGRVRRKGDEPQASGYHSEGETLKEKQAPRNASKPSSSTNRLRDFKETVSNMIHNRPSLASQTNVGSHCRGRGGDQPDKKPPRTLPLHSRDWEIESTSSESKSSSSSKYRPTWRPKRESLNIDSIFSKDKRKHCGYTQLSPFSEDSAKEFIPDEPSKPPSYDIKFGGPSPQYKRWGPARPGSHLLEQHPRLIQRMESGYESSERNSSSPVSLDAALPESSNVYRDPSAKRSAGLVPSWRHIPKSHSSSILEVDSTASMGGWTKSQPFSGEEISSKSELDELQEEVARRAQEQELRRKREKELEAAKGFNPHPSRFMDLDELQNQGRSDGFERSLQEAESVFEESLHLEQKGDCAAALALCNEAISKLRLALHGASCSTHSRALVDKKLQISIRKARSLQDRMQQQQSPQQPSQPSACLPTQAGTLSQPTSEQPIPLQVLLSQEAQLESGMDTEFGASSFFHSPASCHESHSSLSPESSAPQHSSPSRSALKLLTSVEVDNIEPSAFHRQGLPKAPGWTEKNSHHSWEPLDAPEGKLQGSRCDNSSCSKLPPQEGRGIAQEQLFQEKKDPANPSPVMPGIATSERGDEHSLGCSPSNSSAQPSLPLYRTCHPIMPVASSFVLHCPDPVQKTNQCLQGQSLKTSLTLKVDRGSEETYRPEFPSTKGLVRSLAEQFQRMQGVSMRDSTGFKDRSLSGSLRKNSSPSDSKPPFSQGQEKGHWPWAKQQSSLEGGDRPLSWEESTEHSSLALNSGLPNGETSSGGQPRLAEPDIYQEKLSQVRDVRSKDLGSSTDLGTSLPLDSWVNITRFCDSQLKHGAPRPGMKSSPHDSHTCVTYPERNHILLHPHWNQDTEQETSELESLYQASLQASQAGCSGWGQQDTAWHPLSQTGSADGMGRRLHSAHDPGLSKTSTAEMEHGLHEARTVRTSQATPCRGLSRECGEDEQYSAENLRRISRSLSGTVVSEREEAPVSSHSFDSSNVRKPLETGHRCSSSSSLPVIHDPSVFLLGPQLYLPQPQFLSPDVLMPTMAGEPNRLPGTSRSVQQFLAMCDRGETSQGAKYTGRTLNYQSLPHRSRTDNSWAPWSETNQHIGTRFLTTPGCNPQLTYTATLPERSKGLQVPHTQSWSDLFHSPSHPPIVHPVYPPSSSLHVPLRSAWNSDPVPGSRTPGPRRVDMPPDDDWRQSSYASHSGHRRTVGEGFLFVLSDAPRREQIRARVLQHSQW
Sequence of USP7 (Q93009 whole entry, looked up): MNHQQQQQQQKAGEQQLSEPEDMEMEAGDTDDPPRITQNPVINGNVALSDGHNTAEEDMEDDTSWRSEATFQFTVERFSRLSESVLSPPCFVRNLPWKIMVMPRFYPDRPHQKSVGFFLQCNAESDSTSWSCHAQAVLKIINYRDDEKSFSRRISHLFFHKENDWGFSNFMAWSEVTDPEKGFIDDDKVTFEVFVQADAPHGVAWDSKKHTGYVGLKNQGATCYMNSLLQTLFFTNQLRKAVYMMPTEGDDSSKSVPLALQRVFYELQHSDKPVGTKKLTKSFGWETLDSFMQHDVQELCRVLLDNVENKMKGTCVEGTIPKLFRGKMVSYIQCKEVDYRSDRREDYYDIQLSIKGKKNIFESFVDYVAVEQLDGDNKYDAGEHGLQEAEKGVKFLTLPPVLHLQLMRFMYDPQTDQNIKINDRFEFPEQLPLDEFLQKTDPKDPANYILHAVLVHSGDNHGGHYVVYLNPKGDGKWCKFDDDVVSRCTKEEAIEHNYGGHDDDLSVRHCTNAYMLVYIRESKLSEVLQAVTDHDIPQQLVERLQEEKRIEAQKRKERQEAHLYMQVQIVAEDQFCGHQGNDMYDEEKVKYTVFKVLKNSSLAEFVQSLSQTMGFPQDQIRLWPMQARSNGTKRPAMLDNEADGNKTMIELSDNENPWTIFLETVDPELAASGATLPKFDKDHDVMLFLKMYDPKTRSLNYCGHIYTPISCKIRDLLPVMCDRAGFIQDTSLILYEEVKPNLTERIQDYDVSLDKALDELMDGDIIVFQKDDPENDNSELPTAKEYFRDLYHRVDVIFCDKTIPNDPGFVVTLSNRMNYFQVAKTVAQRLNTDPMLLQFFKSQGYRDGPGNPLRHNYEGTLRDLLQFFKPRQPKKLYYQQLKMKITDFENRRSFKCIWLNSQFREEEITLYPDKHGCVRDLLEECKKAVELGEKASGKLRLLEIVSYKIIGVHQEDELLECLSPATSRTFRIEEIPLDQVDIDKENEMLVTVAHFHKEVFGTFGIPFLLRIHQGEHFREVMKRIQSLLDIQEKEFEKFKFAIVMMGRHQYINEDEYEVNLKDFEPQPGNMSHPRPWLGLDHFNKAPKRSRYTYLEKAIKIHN
Sequence of USP46 (P62068 whole entry): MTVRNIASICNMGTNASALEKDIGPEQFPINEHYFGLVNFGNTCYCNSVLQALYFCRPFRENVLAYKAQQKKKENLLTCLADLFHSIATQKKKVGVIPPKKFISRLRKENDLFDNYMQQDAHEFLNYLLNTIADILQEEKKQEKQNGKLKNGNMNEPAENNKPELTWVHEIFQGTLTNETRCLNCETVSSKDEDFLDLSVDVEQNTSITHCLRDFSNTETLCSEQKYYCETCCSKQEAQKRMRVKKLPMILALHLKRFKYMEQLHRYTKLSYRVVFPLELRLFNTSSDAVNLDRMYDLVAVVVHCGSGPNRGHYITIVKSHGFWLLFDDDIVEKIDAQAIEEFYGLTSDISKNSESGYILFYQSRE

O=C(CCl)NCCC1=CCCCC1
inactive: USP42 0.91 | USP46 -0.0411 | USP47 -0.145 | USP48 0.0648 | USP5 0.0523 | USP54 0.116 | USP7 -0.402 | USP8 0.244

— the supplement of paper PMC11732987, “Enantioselective OTUD7B fragment discovery through chemoproteomics screening and high-throughput optimisation” (Communications Chemistry, 2025)
